Data published in PubChem BioAssay AID686978 (National Center for Advancing Translational Sciences (NCATS), 2013).
Out of some 420,000 compounds screened, about 64,000 (15%) were called active. Inconclusive results (about 27%) are left out. Not all results are given here. Values without a mark were called inactive. The call rests on the fitted dose curve; in most records, active means well fitted inhibition curve with a large enough effect; inconclusive means small, poorly fitted or top-dose-only effect; inactive means flat fitted curve, though single readings scatter.

test: qHTS for Inhibitors of human tyrosyl-DNA phosphodiesterase 1 (TDP1): qHTS in cells in absence of CPT; settings: DT40 Tdp1-/- hTDP1 cells, no CPT, ATP luminescence, 48 h; activity change, negative = growth inhibition: at 46.2 µM (top of the series); further: nearly all actives have a fitted effect of over 55% in size
Method in brief: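 Chicken DT40 Tdp1-/- cells stably complemented with human TDP1 were seeded at 400 cells/well with DMSO in place of 20 nM camptothecin. After compound pinning, cells grew at least 48 hr at 37 °C; viability read by CellTiter-Glo luminescence.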
On the % scale 0 is the no-effect control and ±100 the full control effect; potency means the concentration at half of the fitted maximal effect.

Point of comparison: `C[C@H]1CN([C@@H](C)CO)C(=O)Cc2cc(NS(C)(=O)=O)ccc2O[C@@H]1CN(C)CC1CC1`, “activity change, negative = growth inhibition” value -11%. Against it:
- Cc1ccc2[nH]c3c(=O)n(CC(=O)NC(C)C)ncc3c2c1 — higher, 4.21%
- COc1ccc(S(=O)(=O)NC(C)C(=O)Nc2cccc([N+](=O)[O-])c2)cc1 (stereo unspecified) — lower, -25.6%
- Cc1ccc(S(=O)(=O)c2c[nH]c3ccc(C)cc3c2=O)cc1 — higher, -4.84%
- CCC(Oc1ccccc1)C(=O)OCC(=O)Nc1c(C)nn(-c2ccccc2)c1C (stereo unspecified) — lower, -13.4%
- CCCc1cc(C(=O)Nc2ccc(C(=O)OC)cc2)cs1 — higher, 6.02%
- CC(O)c1ccc(OCCN(C)c2ccccn2)cc1 (stereo unspecified) — higher, -6.31%
- O=C(COC(=O)c1c(Cl)cccc1Cl)Nc1cccc(S(=O)(=O)NC2=NCCCCC2)c1 — higher, 13.1%
- CCn1c(CC(=O)Nc2ccccc2C)nnc1SCC(=O)NC1=NCCS1 — lower, -27%
- COCCCNC(=O)C1CCN(c2ccc(N3CCOCC3)nn2)CC1 — higher, 0.0826%
- Cn1cc(C(=O)NCc2ccccc2F)cn1 — lower, -12.8%
- COC(=O)Cc1ccc(NC(=S)NCc2ccccc2)cc1 — lower, -29.3%
- C[C@H](C(=O)CC(=O)OC(C)(C)C)[C@H](O)c1ccc(C(F)(F)F)cc1 — lower, -27.5%
- O=C(NCc1ccncc1)NC12CC3CC(CC(C3)C1)C2 — lower, -16.2%
- CCN(CC(=O)NCc1ccc(F)cc1)S(=O)(=O)c1ccc(Cl)s1 — higher, -10.1%
- CCCCNC(=O)c1nc(C2CCN(S(=O)(=O)c3ccc(F)c(F)c3)CC2)oc1-c1cccc(C(F)(F)F)c1 — higher, 2.36%
- C#CC(CCN1CCCCC1)(OC)c1ccccc1 (stereo unspecified) — higher, -0.836%
- CCC1CCC/C1=N\NC(=O)c1ccc(Cl)cc1 (stereo unspecified) — higher, -9.86%
- COc1ccc(CN2CCNC(=O)C2CC(=O)N(C)Cc2ccccn2)cc1OC (stereo unspecified) — higher, 1.2%
- CC1CC(C)CN(S(=O)(=O)c2cccc(C(=O)N3C(=O)c4cccc(N)c4C3=O)c2)C1 (stereo unspecified) — higher, 5.73%
- COc1cccc2cc(-c3nc(Cl)c4c5c(sc4n3)CC(C)CC5)c(=O)oc12 (stereo unspecified) — higher, -0.111%
- Cc1ccc(NC(=O)Cn2nnc3sc4c(c3c2=O)CCC(C)C4)cc1 (stereo unspecified) — lower, -79.2%
- O=C(C1CCCO1)N(Cc1ccccc1)c1ccccc1 (stereo unspecified) — higher, -1.91%
- Cc1cc(C)c(NC(=O)c2cc3sc(Cl)cc3n2C)c(C)c1 — lower, -14.2%
- CCOC(=O)Cc1ncccc1C(=O)Nc1ccc(OC)cc1 — higher, -8.44%
- COC(=O)Cc1ccc(OCC(=O)Nc2ccc(OC(F)(F)F)cc2)cc1 — higher, 0.899%
- O=c1[nH]snc1-c1c(Cl)cccc1Cl — higher, 2.16%
- O=C(NC1CC(=O)N(c2ccc(Cl)cc2)C1)C1CCCC1 (stereo unspecified) — lower, -17.6%
- Cc1cc(C)c(S(=O)(=O)Nc2c(C)n(C)n(-c3ccccc3)c2=O)cc1[N+](=O)[O-] — higher, -2.01%
- CCCCCCCC[n+]1cccc(C(=O)N2c3c(nc(N)[nH]c3=O)NC(C)C2C)c1 (stereo unspecified) — higher, -7.83%
- N#CC1=C(N)N(c2ccccc2)C2=C(C(=O)CCC2)C1c1ccccc1 (stereo unspecified) — higher, -9.89%
- COc1ccc(C2C(C#N)=C(N)N(c3ncn[nH]3)C3=C2C(=O)CCC3)cc1 (stereo unspecified) — higher, -0.937%
- Nc1c(N(CCO)C(=O)C2CCCCC2)c(=O)[nH]c(=O)n1Cc1ccccc1 — lower, -28.9%
- COCCSc1nnc(NC(=O)c2cc(OC)c(OC)cc2[N+](=O)[O-])s1 — higher, -0.273%
- c1csc(-c2cn3c(n2)SCC3)c1 — lower, -23.2%
- Cc1nnc2n1N=C(c1ccccc1)CS2 — higher, -0.421%
- Cc1ccc(OCC(=O)N/N=C\c2ccco2)c(C)c1 — higher, -9.09%
- Cc1ccc(NC(=O)CCC(=O)N/N=C/c2ccco2)c(C)c1 — higher, -0.547%
- O=C(NC1CCCC1)C(c1ccco1)N(C(=O)c1csnn1)c1ccccc1 (stereo unspecified) — higher, -9.4%
- O=C(NCc1ccccc1)C(c1ccc(F)cc1)N1CCN(C(=O)C2CCCO2)CC1 (stereo unspecified) — higher, -3.25%
- O=C(NCC1CCCO1)/C(=C/c1ccc(Cl)cc1)NC(=O)c1ccccc1 (stereo unspecified) — lower, -11.4%
- Cc1ccc(NC(=O)CN(C)C(=O)COC(=O)c2nccnc2N)cc1 — lower, -17.6%
- Brc1ccccc1C1N=C(c2ccccc2)NO1 (stereo unspecified) — lower, -17.2%
- CCOC(=O)C1CCCN(C(=O)c2ccc(N(C)C)cc2)CC1 (stereo unspecified) — lower, -22.5%
- CCN1CCN(C(=O)c2ccc(CN(c3ccc(C)c(C)c3)S(C)(=O)=O)cc2)CC1 — lower, -25.9%
- CO/N=C/CC(=O)c1ccc(OC)cc1 — higher, -8.75%
- COCCNc1nc2nonc2nc1N(C)Cc1ccc(C)cc1 — higher, -6.6%
- CN(C)C(CNC(=O)CCCOc1ccccc1)c1ccco1 (stereo unspecified) — higher, 1.99%
- CCc1cccc(C)c1NS(=O)(=O)c1c(C)nc2sccn2c1=O — lower, -19.2%
- COc1ccc(N2CCN(S(=O)(=O)c3cc(Br)cnc3N)CC2)cc1 — higher, -2.17%
- Cc1cc(C)c2nc(-c3ccco3)cc(C(=O)O)c2c1 — lower, -19.2%
- CC(C)(CNC(=O)Cc1ccc(Cl)cc1Cl)N1CCOCC1 — higher, 3.47%
- CN(C)S(=O)(=O)c1ccc(C(=O)NCC(C)(C)N2CCOCC2)cc1 — higher, -1.91%
- Cc1ccc(C)c(NC(=O)COC(=O)CSc2ccccc2)c1 — higher, -10.1%
- O=C(NC(=O)c1ccccc1N1CCCCC1)Nc1ccc(Br)cc1 — higher, -2.29%
- Cc1ccccc1C(=O)Nc1ccccc1NC(=O)c1ccccc1C — lower, -28.3%
- O=C(Nc1ccc(N2CCN(C(=O)c3cccs3)CC2)cc1)c1cccnc1Cl — higher, 1.55%
- Cc1ccccc1C(=O)NC(=S)NC1CC1 — higher, -9.02%
- COc1ccc(N2CCN(C(=O)c3cccs3)CC2)cc1 — higher, -6.89%
- Cc1cccc(C)c1NC(=O)CS(=O)CC(=O)N1CCN(c2ccccc2)CC1 (stereo unspecified) — lower, -24.6%
- NS(=O)(=O)c1ccc(CCNC(=O)COC(=O)COc2cccc(C(F)(F)F)c2)cc1 — higher, 5.08%
- Cc1noc(NS(=O)(=O)c2ccc(NC(=O)c3oc4ccc(F)cc4c3C)cc2)c1C — higher, 7.6%
- Cc1cc(C)n(CC(=O)Nc2ccc([N+](=O)[O-])cc2)n1 — higher, -1.22%
- COC(=O)c1cccc(-n2[nH]nnc2=S)c1 — lower, -16.2%
- CC(=O)c1ccc(S(=O)(=O)NCc2nnnn2-c2ccccc2)cc1 — higher, -10.6%
- OCCCNC(c1ccccc1)c1ccc(O)cc1 (stereo unspecified) — higher, -10%
- O=C(CC1C(=O)NCCN1CC(c1ccccc1)c1ccccc1)NCC1CCOCC1 (stereo unspecified) — higher, -6.96%
- COc1cc(-c2cc3n(C)c(C)c(CCC(=O)Nc4ccc(F)cc4)c(=O)n3n2)cc(OC)c1OC — lower, -24%
- Cc1ccc(CNC(=O)C2CCCN2C(=O)NCc2ccccc2)cc1 (stereo unspecified) — higher, -7.07%
- CCN(CC)S(=O)(=O)c1ccc(N2CC(C(=O)NCc3cccnc3)CC2=O)cc1 (stereo unspecified) — lower, -13.1%
- O=C(Nc1cccnc1Cl)c1cc(-c2ccccc2O)on1 — lower, -23.4%
- Brc1ccc(OCCn2ccnc2)cc1 — higher, -7.13%
- COc1ccc(CCN=C2SCC(=O)N2C)cc1OC — higher, 9.99%
- Cc1ccc2c(c1)c1ncn(Cc3ccc(F)cc3)c(=O)c1n2C — lower, -28.1%
- Cc1ccc(S(=O)(=O)Nc2nc3ccccc3nc2N2CCc3ccccc3C2)cc1 — lower, -23.2%
- CCN(C(=O)COC(=O)/C=C/c1nc2ccccc2s1)C1CCS(=O)(=O)C1 (stereo unspecified) — higher, -9.04%
- CCOC(=O)C1=C(C)NC(C)=C(C(=O)OCC)C1C1=COCCO1 — lower, -26%
- Cc1nn(Cc2ccc(Cl)cc2)c(Cl)c1/C=N/NC(=O)c1cccnc1 — lower, -21.6%
- CC1(C)C/C(=C(/C#N)C(N)=O)CCO1 — higher, -3.81%
- O=C(O)c1ccccc1NC(=S)NC(NC(=O)c1ccccc1[N+](=O)[O-])C(Cl)(Cl)Cl (stereo unspecified) — higher, 3.8%
- Cc1cc(C)cc(N(CC(=O)Nc2c(C)n(C)n(-c3ccccc3)c2=O)S(C)(=O)=O)c1 — higher, -0.0647%
- Cc1ccc(S(=O)(=O)N2CCCCC2)cc1NC(=O)[C@@H]1CCCN1C(=O)c1cccs1 — higher, 14.1%
- COc1ccc(S(=O)(=O)N2CCCCCC2)cc1NC(=O)Cc1ccc(OC)c(OC)c1 — higher, -7.55%
- COc1cccc(N(CC(=O)NC2CCCC2)C(=O)Cn2nnc(-c3ccc(C)cc3)n2)c1 — lower, -25.8%
- C=CCOc1c2ccc(C(=O)N(CC)c3ccc(OC)cc3)cc2nn1C — higher, -5.42%
- O=C1C(=O)N(CCCO)C(c2ccccc2)/C1=C(\O)c1ccc(Br)cc1 (stereo unspecified) — higher, -1.82%

For `Fc1ccccc1CNC(=S)Nc1ccc(Cl)cc1`, the Potency was 20.6 µM (active).
In the case of `CN1CCC[C@@H]1CCO[C@](C)(c1ccccc1)c1ccc(Cl)cc1`, the Potency is reported as 26.6 µM (active).
In the case of `CN1CCCC1CCO[C@@](C)(c1ccccc1)c1ccc(Cl)cc1` (stereo partly specified), the Potency is reported as 14.6 µM (active).
For `COC(=O)c1cccc(Cn2nnc3sc4c(c3c2=O)CCC(C(C)(C)C)C4)c1` (stereo unspecified), the Potency was 18.4 µM (active).
With `CCOC(=O)Cc1ncccc1C(=O)Nc1ccc(OC(F)(F)F)cc1` the Potency was 14.6 µM (active).
In the case of `CSc1sc(C)cc1C1C(C#N)=C(N)N(c2cccnc2)C2=C1C(=O)CCC2` (stereo unspecified), the Potency is reported as 11.6 µM (active).
With `O=c1c2cc(-c3ccccc3)sc2nc2n1N=C(c1cccs1)CS2` the Potency was 23.1 µM (active).
In the case of `Cc1cc(C)c(OCC(=O)N/N=C/c2ccco2)c(C)c1`, the Potency is reported as 16.4 µM (active).
In the case of `CCOC(=O)N1CCN(C(=O)c2ccc(CN(c3ccc(C)c(C)c3)S(C)(=O)=O)cc2)CC1`, the Potency is reported as 23.1 µM (active).
For `CCC1(C)CC(=O)NC1=O` (stereo unspecified), the Potency was “inactive”.
With `CCc1cccc(C)c1NS(=O)(=O)c1cc(Br)cnc1N` the Potency was 18.4 µM (active).
In the case of `CC(C)(CNC(=O)c1ccc(Cl)c(S(=O)(=O)N2CCc3ccccc3C2)c1)N1CCOCC1`, the Potency is reported as 23.1 µM (active).
For `Cc1ccccc1C(=O)Nc1ccc(N2CCCCCC2)cc1`, the Potency was 9.2 µM (active).
With `Cc1ccccc1C(=O)N1CCN(c2ccc(NC(=O)c3cccs3)cc2)CC1` the Potency was 16.4 µM (active).
In the case of `Cc1ccccc1C(=O)NC(=S)Nc1ccc(N2CCN(C(=O)c3ccccc3)CC2)cc1`, the Potency is reported as 10.3 µM (active).
For `Cc1ccc2c(c1)c1ncnc(N3CCc4ccccc4C3)c1n2C`, the Potency was 20.6 µM (active).
With `Cc1ccccc1C(OCCN(C)C)C1CCCCC1` (stereo unspecified) the Potency was 29.1 µM (active).
In the case of `CN(C)CCOC(=O)C(c1ccccc1)C1(O)CCCC1` (stereo unspecified), the Potency is reported as “inactive”.
With `CCOc1ccc(S(=O)(=O)N2CCCCC2)cc1NC(=O)CN1CCCC1c1cccs1` (stereo unspecified) the Potency was 2.06 µM (active).
For `CCN(C(=O)C1CCCN(c2nc(-c3ccc(OC)cc3)no2)C1)c1ccc(OC)cc1` (stereo unspecified), the Potency was 20.6 µM (active).
